# Pol iota inh = inhibitors of human DNA polymerase iota; Potency, µM (highest dose often 115 µM), for the others: at the highest dose activity, negative = inhibition, actives largely listed as inhibitors; Pol iota fluorescent replication assay, 10 min; Q9UNA4; actives 1% (n = 390,000); further: potency means the concentration at half of the fitted maximal effect
#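 Fluorescent replication assay read twice, at 0 min and 10 min after adding 50 nM (final) substrate. Enzyme (10 nM) and compounds were first incubated 15 min at room temperature; enzyme-free buffer wells were negative controls.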
# POLH inh = inhibitors of human DNA polymerase eta. recombinant Pol eta, fluorescent DNA replication assay. Q9Y253. actives 1.2% (n = 390,000). Potency, µM (highest dose often 114 µM), without a hit: at the highest dose activity change, negative = inhibition, usual class: inhibitors; further: potency means the concentration at half of the fitted maximal effect; on the % scale 0 is the no-effect control and ±100 the full control effect
#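 Fluorescent replication assay: 50 nM final substrate added after a 15 min room-temperature compound preincubation with 10 nM enzyme. Signal taken at 0 min and again at 10 min.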
# WRN helicase inh = blocks human WRN helicase; Q14191; WRN helicase unwinding, fluorescent forked duplex, kinetic; Potency, µM (series often up to 114 µM), inactives show at the highest dose activity change, negative = inhibition, hits mostly inhibitors; actives 0.46% (n = 360,000); AID 651768; further: potency means the concentration at half of the fitted maximal effect; on the % scale 0 is the no-effect control and ±100 the full control effect; nearly all actives have a fitted effect of over 55% in size
#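 Kinetic fluorescence helicase assay: unwinding of a quenched forked DNA duplex (100 nM final) with 2 mM ATP final raises red fluorescence (525/598 nm). Compounds sat 15 min at room temperature with 20 nM WRN beforehand.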
# POLK inh = DNA polymerase kappa (human) inhibition. actives 0.53% (n = 400,000). Potency, µM (top dose mostly 107 µM), inactives show at the top dose activity, negative = inhibition, usual class: inhibitors. purified Pol kappa, fluorescent DNA synthesis assay, 10 min. AID 588579; further: potency means the concentration at half of the fitted maximal effect; on the % scale 0 is the no-effect control and ±100 the full control effect
# Target sequence (Q9UBT6 whole entry, looked up): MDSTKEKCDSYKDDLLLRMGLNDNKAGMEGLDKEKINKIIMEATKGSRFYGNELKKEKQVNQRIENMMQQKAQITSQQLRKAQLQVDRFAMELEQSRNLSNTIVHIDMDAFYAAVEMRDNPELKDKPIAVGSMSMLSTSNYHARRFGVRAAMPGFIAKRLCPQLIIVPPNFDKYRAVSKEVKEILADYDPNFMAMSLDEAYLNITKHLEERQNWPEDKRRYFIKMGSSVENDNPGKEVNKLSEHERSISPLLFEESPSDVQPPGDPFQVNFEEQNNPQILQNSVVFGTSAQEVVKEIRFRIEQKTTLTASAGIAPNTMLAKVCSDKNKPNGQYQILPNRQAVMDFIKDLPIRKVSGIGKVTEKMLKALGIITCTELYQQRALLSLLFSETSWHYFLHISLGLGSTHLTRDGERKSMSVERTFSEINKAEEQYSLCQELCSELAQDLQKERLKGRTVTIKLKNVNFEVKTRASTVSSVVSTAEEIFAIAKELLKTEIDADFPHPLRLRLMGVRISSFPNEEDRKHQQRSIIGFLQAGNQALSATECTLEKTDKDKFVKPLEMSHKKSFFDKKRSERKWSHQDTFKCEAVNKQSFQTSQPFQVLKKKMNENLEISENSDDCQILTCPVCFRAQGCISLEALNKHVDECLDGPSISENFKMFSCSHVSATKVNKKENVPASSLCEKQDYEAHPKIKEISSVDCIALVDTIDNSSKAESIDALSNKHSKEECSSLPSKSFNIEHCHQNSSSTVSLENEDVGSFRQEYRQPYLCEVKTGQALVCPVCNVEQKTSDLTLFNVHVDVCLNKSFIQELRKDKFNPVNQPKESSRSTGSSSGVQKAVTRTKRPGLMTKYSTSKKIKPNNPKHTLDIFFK
#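 Fluorescent qHTS in 1536-well format: enzyme (10 nM) and compound sat 15 min at room temperature before 50 nM substrate (final) was added. Signal taken at 0 and 10 min; no-enzyme buffer wells were negative controls.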
# PI5P4Ka inh = PI5P4K alpha (human) kinase inhibition | actives 1.2% (n = 330,000) | AID 652105 | max response, % | PI5P4Kalpha enzyme, ADP-Glo luminescence, 60 min; hits give low values; active means max response of -50% or lower; inconclusive means between -30% and -50%; inactive means -30% or higher; further: value at the top dose of about 77 µM; on the % scale 0 is the no-effect control and ±100 the full control effect
#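 Quantitative HTS of the MLSMR library against PI5P4Kalpha with substrate. ATP added last at 5 microM final; room temperature, 60 minutes. Remaining ATP depleted, ADP converted and read as luminescence.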
# POLB inh = blocks human DNA polymerase beta activity. P06746. Pol beta primer extension/strand displacement, fluorescence kinetic. Potency, µM (titrated, usually from 114 µM), for the others: at the top dose activity change, negative = inhibition, hits mostly inhibitors. actives 1.3% (n = 340,000). AID 485314; further: potency means the concentration at half of the fitted maximal effect; on the % scale 0 is the no-effect control and ±100 the full control effect
#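 Pol beta (10 nM) and compounds were preincubated 15 min at room temperature, then 50 nM substrate (final) started primer extension/strand displacement. Reads were taken at 0 and 10 min; concentration-response data were fitted to a four-parameter Hill equation.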
# * = called active by the depositor; u = inconclusive; x = no result shown; [ ] = dose if it differs, or a comment. This is a sample that favours compounds with a hit; in the whole collection about 2.8% have one here. Unless noted, the call rests on the fitted dose curve; in most records, active means well fitted curve in the direction sought with a large enough effect; inconclusive means small, poorly fitted or top-dose-only effect, or another doubt; inactive means no such curve, though single readings can be large; an effect the other way counts as inactive or inconclusive.
SMILES,Pol iota inh,POLH inh,WRN helicase inh,POLK inh,PI5P4Ka inh,POLB inh
C=CCn1c(SCC(=O)NCCOC)nc2scc(-c3ccco3)c2c1=O,u,18µM*,u,u,-7,u
Cc1ccc(-c2cc(C(=O)NN3CCOCC3)c3cc(Br)ccc3n2)o1,13%,0%,-7%,-13%,-29,u
Cc1cc(C(=O)Nc2ccc(S(=O)(=O)Nc3onc(C)c3C)cc2)c(C)o1,u,-16%,-24%[57.1 µM],u,x,7%
Cc1ccc(C2(C)NC(=O)N(CC(=O)c3ccc(Cl)s3)C2=O)cc1 (stereo not given),u,u,-18%[57.1 µM],-15%,u,20µM*
Cc1ccc(NC(=O)C2CCN(S(=O)(=O)c3ccc4c(c3)NC(=O)C(C)S4)CC2)c(Cl)c1 (stereo not given),16µM*,-17%,-24%,-14%,0,u
CCOc1ccc(CN2CCc3nc(Nc4ccc5c(c4)OCCO5)ncc3C2)cc1,-6%,1%,x,-1%[60.1 µM],x,-1%
C#Cc1ccc([C@@H]2C=C(C(=O)NCc3ccccc3)O[C@H](OCCCCO)C2)cc1,50µM*,45µM*,-26%,u,-64*,x
Cc1ccc(NC(=O)CN2C(=O)S/C(=C\c3cc(C)n(C)c3C)C2=O)cc1,8%,6%,-4%,0%,x,4%
COc1cc(/C=C2/CC/C(=C/c3ccc(O)c(OC)c3)C2=O)ccc1O,40µM*,35µM*,-34%,u,-25,18µM*
O=c1/c(=C/c2ccco2)sc2nc(-c3ccccc3Br)nn12,u,16µM*,u,79µM*,u,35µM*
CN(C)c1ccc(-c2nc(NC3CCNCC3)c3ccccc3n2)cc1,x,x,x,32µM*,x,x
CCOC(=O)C1=C(c2ccccc2)N=c2s/c(=C\c3ccco3)c(=O)n2C1c1cccs1 (stereo not given),20µM*,79µM*,u,u,x,10µM*
Cc1ccc(Cc2c(C)nc3nc(SCC(=O)NCc4ccco4)nn3c2C)cc1,u,u,-14%,-26%,-17,22µM*
Cc1nc(SCC(N)=O)c([N+](=O)[O-])[nH]1,115%,-12%,-1%,6%,1,-11%
COc1cc2c(cc1OC)-c1c(oc3cc(O)cc(O)c3c1=O)CO2,x,x,x,32µM*,x,x
C=C(C)Cn1c(=O)c2c(nc3n2CCN3c2cc(C)cc(C)c2)n(C)c1=O,79µM*,-9%,x,-6%,x,-13%
O=C1NC(=O)C(=Cc2ccccc2[N+](=O)[O-])S1,u,89µM*,13%,-5%,u,x
Cc1nc2ccc(S(=O)(=O)NC(CC(C)C)C(=O)N3CCN(c4ccc(F)cc4)CC3)cc2s1 (stereo not given),8%,0%,x,-4%,x,11%
CC(Cc1ccc(O)c(O)c1)C(C)Cc1ccc(O)c(O)c1 (stereo not given),45µM*,28µM*,18µM*,10µM*,-82*,x
COc1ccc(/C=N/N2C(=O)CSC2=S)cc1Br,u,u,-18%,-16%,-78*,x
CCNc1ccc(/C=C2\C=Cc3ccccc32)cc1,69%,x,x,-8%,x,x
Cc1nnc(SCC(=O)NCc2ccccc2F)c2nn(-c3ccc(Cl)cc3)c(C)c12,71µM*,u,x,-1%[60.1 µM],x,u
Cc1ccc(C)c(Nc2nc3c(S(=O)(=O)c4ccc(C(C)C)cc4)nnn3c3ccsc23)c1,-24%,-19%,x,-14%,x,1%
Cc1cc(C)cc(NC(=O)C2CCN(S(=O)(=O)c3cn(C)cn3)CC2)c1,34%,1%,x,-2%[60.1 µM],x,28%
COc1cc(-c2noc(-c3ccc(NCc4ccco4)c([N+](=O)[O-])c3)n2)cc(OC)c1OC,-9%,-13%,x,-12%,x,-10%
Cc1ccc2c(=O)cc(C(=O)Nc3c(C(=O)Nc4cccc(Cl)c4)oc4ccccc34)oc2c1,-2%,2%,x,-17%,x,-1%
Cc1sc2ncnc(N3CCN(Cc4ccccc4)CC3)c2c1-c1ccccc1,89µM*,-23%,3%[11.6 µM],u,4,-1%
O=C(N/N=C/c1ccncc1)c1ccc(-n2cccc2)cc1,79µM*,-9%,3%,-2%,-20,40µM*

# Screening data deposited in PubChem BioAssay by National Center for Advancing Translational Sciences (NCATS).
